PubChem BioAssay (NCATS)
Where “and” joins values, the source holds several entries; their conditions need not be identical. Equal values may be shown once. Results filed as inconclusive are left out. Calls of active or inactive are those of the source. Calls come from the whole dose curve; as a rule, active = well fitted inhibition curve with a large enough effect; inconclusive = small, poorly fitted or top-dose-only effect; inactive = no such curve, though single readings can be large or run the other way.
Potency is the fitted concentration of half-maximal effect.

Assay: Primary qHTS for inhibitors of nuclear receptor binding SET domain protein 2 (NSD2) in an RCH-ACV wild type WT cells (2C) (AID 1645877); note: nearly all actives have a fitted effect of over 70% in size
Details: RCH-ACV (leukaemia line) NSD2 WT (2C) viability, CellTiter-Glo, 72 h; series mostly up to 44.9 µM
With `Cc1ccc(NC(=O)c2ccc(CN3CCN(C)CC3)cc2)cc1Nc1nccc(-c2cccnc2)n1` the Potency was 13.3 µM (active) and 18.4 µM (active) and 16.6 µM (active). With `Cc1cc(C2CCCCC2)n(O)c(=O)c1` the Potency was 3.26 µM (active) and 266 nM (active) and 4.68 µM (active). For `Nc1ccn([C@@H]2O[C@H](CO)[C@@H](O)C2O)c(=O)n1` (some centres not stated), the Potency was 16.6 nM (active). For `CC1=C(C)C(=O)C(C(CCCCCC(=O)O)c2ccccc2)=C(C)C1=O` (configuration not stated), the Potency was “inactive”. In the case of `CCCS(=O)c1ccc2nc(NC(=O)OC)[nH]c2c1` (configuration not stated), the Potency was 2.66 µM (active) and 18.6 µM (active) and 4.09 µM (active). In the case of `Nc1cccc2c1CN(C1CCC(=O)NC1=O)C2=O` (configuration not stated), the Potency was “inactive”. With `Nc1ccc(S(N)(=O)=O)cc1` the Potency was “inactive”.
